Records with an inconclusive call do not appear. Calls of active or inactive are those of the source. The call rests on the fitted dose curve. Bridge positions count the residues as written; N and C are the ends. Square brackets hold non-standard residues; d marks the D form. Peptide text beside a SMILES is read from it. Orn = NCCC[CH](N)C(=O)O; Mpa = O=C(O)CCS
Assay: Primary qHTS to identify inhibitors of SARS-CoV-2 cell entry (AID 1645846); further: nearly all actives have a fitted effect of over 45% in size
Conditions: SARS-CoV-2 pseudovirus cell entry assay, luminescence; activity change, negative = inhibition: at 57.1 µM (top of the series) unless noted
From the text: Assay Provider: Wei Zheng, Ph.D.
National Center for Advancing Translational Sciences, National Institute of Health, Rockville, MD.
SARS-CoV-2 spike protein, within the viral envelope, mediates viral attachment and infection of host cells. The SARS-CoV-2 spike protein specifically binds to the host receptor ACE2 (Angiotensin-converting enzyme 2). This interaction promotes endocytosis of the viral particle, additional events lead to viral-host cell membrane fusion and release of the viral contents, allowing viral replication.
While SARS-CoV-2 requires BSL-3 facilities for live virus work, pseudotyped partices (PP) that incorporate SARS-CoV-2 spike proteins without replication elements could facilitate studies on viral entry mechanisms in a BSL-2 setting. This PP cell entry assay could also enable screening of small molecule compound libraries in BSL-2 setting to identify inhibitors of SARS-CoV-2 cell entry.
PROTOCOL TABLE (format as described by Inglese J, Shamu CE and Guy RK. 2007)
SEQUENCE No. (e.g., 1, 2, 3, etc.); […] (e.g., Cells, Incubation, Reagent, etc.); VALUE and DESCRIPTION.
1. Cells. Seed 1500 HEK293-ACE2 cells (Expi293F with stable expression of human ACE2) in 2 uL/well media (DMEM, 10% FBS, 1x L-glutamine, 1x Pen/Strep, 1 ug/ml puromycin) in white 1536-well assay plates (Greiner #782073).
2. Incubation. Incubate at 37C with 5% CO2 overnight (~16 h).
3. Compounds. Dispense 23 nL/well compounds in DMSO via pin transfer.
4. Incubation. Incubate for 1 hr at 37C 5% CO2.
5. Reagent. Dispense 2 uL/well of SARS-CoV-2-S pseudotyped particles. [a] PPs are produced with murine leukemia virus pseudotyping. [b] SARS-CoV-2-S is Wuhan-Hu-1 sequence (BEI #NR-52420) with C-terminal 19 amino acid truncation.
6. Centrifuge. […]
7. Incubation. Incubate at for 48 hr at 37C 5% CO2
8. Centrifuge. Remove supernatant with gentle centrifugation using a Blue Washer (BlueCat Bio).
9. Reagent. Dispense 4 uL/well of Bright-Glo Luciferase detection reagent (Promega #E2620).
10. Incubation. Incubate for 5 min at room temperature.
11. Detection. Read luminescence signal (Viewlux plate reader, PerkinElmer). Data was normalized with wells containing SARS-CoV-2-S PP as 100%, and wells containing bald PP (no fusion protein) as 0%.
Potency means the concentration at half of the fitted maximal effect.

Row | SMILES | Potency | activity change, negative = inhibition | outcome
1 | Oc1ccc(Nc2nc(-c3ccc(Cl)cc3)cs2)cc1 | 28.2 µM (active) |  | 
2 | C[C@]1(C(=O)N(CCCC(=O)O)Cc2cccc(Cl)c2)CCN1C(=O)c1csc2ccccc12 |  | -20.2% | 
3 | C=CCOc1ccc(CC(=O)O)cc1Cl |  | -9.87% [at 114 µM] | 
4 | N[C@@H]1CN(c2c(F)cc3c(=O)c(C(=O)O)cn([C@@H]4C[C@@H]4F)c3c2Cl)CC12CC2 |  | -5.2% | 
5 | CN1CCN(C2=Nc3ccccc3Cc3ccccc32)CC1 |  | -23.9% | 
6 | NC1=N[C@@]2(c3cc(NC(=O)c4ccc(F)cn4)ccc3F)COC[C@H]2CS1 |  | -18.7% | 
7 | CCC(=O)NC[C@@H]1C[C@H]1c1cccc2c1CCO2 |  | -21.9% | 
8 | CCOC(=O)[C@H](CCc1ccccc1)N[C@H](C)C(=O)N1C2CCCCC2C[C@H]1C(=O)O (stereo not given in full) |  | -29.8% | 
9 | CC(=O)[C@@]1(O)CC[C@H]2[C@@H]3CCC4=CC(=O)CC[C@@H]4[C@H]3CC[C@@]21C |  | -22.5% | 
10 | Cc1c(O)c(=O)ccn1C |  | -14.9% [at 114 µM] | 
11 | CC[C@@H](Oc1cccc(CN(CCCOc2ccc(OC)cc2)c2nc3ccccc3o2)c1)C(=O)O |  | -15.3% | 
12 | CN1C(=O)N[C@@H](Cc2c[nH]c3c(Cl)cccc23)C1=O |  | 1.88% | 
13 | C/C=C/C=C/C(=O)O | inactive |  | 
14 | COc1ncc(-c2ccc3c(Nc4cc(Oc5cc(F)cc(F)c5)cc(C(=O)O)c4)c(S(=O)(=O)NC4CC4)cnc3c2)c(OC)n1 |  | -25% | 
15 | C[C@@H]1O[C@@H](O[C@@H]2\C=C/C=C\C=C/C=C\C[C@H](C)OC(=O)/C=C\[C@H]3O[C@@H]3C[C@H](O)C[C@]3(O)C[C@@H](O)[C@@H](C(=O)O)[C@H](C2)O3)[C@H](O)[C@H](N)[C@@H]1O |  | -17.3% | 
16 | Cc1cc(C)c2c(c1)[C@@H](N(Cc1cc(C(F)(F)F)cc(C(F)(F)F)c1)c1nnn(C)n1)CCCN2CC1CCC(C(=O)O)CC1 (stereo not given in full) |  | -28% | 
17 | ClCC1CO1 (stereo not given) (tested in a mixture with another compound) |  | -15.1% | 
18 | C=CCN1C[C@H](C(=O)N(CCCN(C)C)C(=O)NCC)CC2c3cccc4[nH]cc(c34)C[C@H]21 (stereo not given in full) |  | -15.3% | 
19 | CN(C)/C(N)=N/C(=N)N |  |  | inactive [setting not given]
20 | N#Cc1ccc(Cn2cncc2CN2CCN(c3cccc(Cl)c3)C(=O)C2)cc1 | inactive |  | 

Row | SMILES | Potency | activity change, negative = inhibition | outcome
21 | O=C(Nc1cccnc1)c1cc(-c2ccnc(F)c2)ccc1OCc1ccccc1 |  | -5.26% | 
22 | CCCCC(F)(F)C1(O)CCC2C(CC(=O)C2CCCCCCC(=O)O)O1 (stereo not given) | inactive |  | 
23 | C=C1CC[C@H](O)C/C1=C\C=C1/CCC[C@]2(C)[C@@H]([C@H](C)CC[C@H](O)C(C)(C)O)CC[C@@H]12 |  | -14.2% | 
24 | CCOc1ccc(CC2NC(=O)CCSSCC(C(=O)N3CCCC3C(=O)NC(CCCN)C(=O)NCC(N)=O)NC(=O)C(CC(N)=O)NC(=O)C(C(C)O)NC(=O)C(C(C)CC)NC2=O)cc1 (stereo not given) ([Mpa]Y(Et)ITNCP[Orn]G-NH2; disulfide 1-6; configuration not given here) |  | -38.4% | 
25 | C[C@H]1[C@H](C)CC[C@]2(C(=O)O)CC[C@]3(C)C(=CC[C@@H]4[C@@]5(C)C[C@@H](O)[C@H](O)[C@@](C)(CO)[C@@H]5CC[C@]43C)[C@H]12 | inactive |  | 
26 | O=C(NCC(=O)N1CC[C@H](NC2CCC(O)(c3ccc(-c4ncccn4)cn3)CC2)C1)c1cccc(C(F)(F)F)c1 (stereo not given in full) |  | -29.7% | 
27 | C=C(C)CNc1ccc(C(C)C(=O)O)cc1 (stereo not given) |  | -20.2% | 
28 | CN1CC(O)c2cc(N=NC(N)=O)c(O)cc21 (stereo not given) |  | -20% | 
29 | CC(C)OC(=O)CCC/C=C\C[C@@H]1[C@@H](/C=C/[C@@H](O)COc2cccc(C(F)(F)F)c2)[C@H](O)C[C@@H]1O | 14.1 µM (active) |  | 
30 | CC1=C(/C=C/C(C)=C/C=C/C(C)=C/C=C/C=C(C)/C=C/C=C(C)/C=C/C2=C(C)CCCC2(C)C)C(C)(C)CCC1 |  | -16.6% | 
31 | O=C(NNc1ccccc1)c1ccncc1 |  | -19.4% | 
32 | O=C1CCC(=O)N1CO | inactive |  | 
33 | N#CCC1(n2cc(-c3ncnc4[nH]ccc34)cn2)CN(C2CCN(C(=O)c3ccnc(C(F)(F)F)c3F)CC2)C1 | inactive |  | 
34 | COc1ccc(-c2c(Cl)ncn2-c2ccc(S(N)(=O)=O)cc2)cc1F |  | -27% | 
35 | C[C@H]1Oc2cc(cnc2N)-c2c(nn(C)c2C#N)CN(C)C(=O)c2ccc(F)cc21 |  | -7.26% | 
36 | CC(C)(O)CC[C@@H](O)[C@](C)(O)[C@H]1CC[C@@]2(O)C3=CC(=O)[C@@H]4C[C@@H](O)[C@@H](O)C[C@]4(C)[C@H]3CC[C@]12C |  | -22.8% | 
37 | CC(=O)OCC(=O)[C@@]1(O)CC[C@H]2[C@@H]3C[C@H](C)C4=CC(=O)C=C[C@]4(C)[C@H]3[C@@H](O)C[C@@]21C | inactive |  | 
38 | CC(/C=C1\SC(=S)N(CC(=O)O)C1=O)=C\c1ccccc1 | inactive |  | 
39 | O=C([O-])C[O-].[Pt+2] | inactive | -22.9% [at 27.1 µM] | 
